# According to PubChem BioAssay (NCI):
# About 83,000 compounds went through this panel and 20% of them were active in at least one assay; those are over-represented in the sample as a whole.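 Plates (96-well) were seeded with cells, treated with compound at one concentration, and incubated for 48 hours before percent growth was determined.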 Unmarked numbers belong to inactive results. Calls of active or inactive are those of the source. Rule for the calls: active = growth percent below 10; inactive = the rest.
# Key:
# Assay in all cases: NCI-60 one-dose screen, 48 h (100 = growth as untreated, 0 = no growth, -100 = all killed)
# Conditions in all cases: 10 µM unless noted
# [1] = system: NCI-H23 lung
# [2] = system: NCI-H226 lung
# [3] = system: NCI-H322M lung
# [4] = system: HOP-62 NSCLC
# [5] = system: NCI-H460 lung
# [6] = system: HOP-92 NSCLC
# [7] = system: NCI-H522 lung
# [8] = system: A549/ATCC NSCLC
# [9] = system: 786-0 renal
# [10] = system: COLO 205 colon
# [11] = system: DU-145 prostate
# [12] = system: K-562 leukemia
# [13] = system: MALME-3M melanoma
# [14] = system: MDA-MB-231 breast
# [15] = system: RXF 393 renal
# [16] = system: SF-268 CNS
# [17] = system: SF-295 CNS
# [18] = system: SF-539 CNS
# [19] = system: UACC-257 melanoma
# [20] = system: M14 melanoma
SMILES,growth [1],growth [2],growth [3],growth [4],growth [5],growth [6],growth [7],growth [8],growth [9],growth [10],growth [11],growth [12],growth [13],growth [14],growth [15],growth [16],growth [17],growth [18],growth [19],growth [20]
Cc1cc(=O)n(Nc2ccccc2)c(O)c1C#N,97.4%,94%,92.4%,86%,105%,102%,100%,106%,101%,104%,109%,92.5%,105%,103%,124%,102%,101%,104%,116%,99.4%
Cc1ccc(C)c(CN(C)C)c1O,102%,97.6%,108%,97.4%,102%,88.1%,111%,106%,107%,113%,108%,119%,94.8%,109%,107%,104%,97.8%,96.5%,105%,105%
Cc1ccc(O)c(N)c1,121%,97%,98.1%,132%,103%,126%,70.6%,98.7%,115%,117%,122%,113%,103%,92.8%,117%,112%,131%,103%,111%,108%
CN1CCCN(C(c2ccccc2)c2ccc(Cl)cc2)CC1 (centres undefined),91.4%,93.9%,100%,94.2%,93%,60.4%,103%,107%,73.3%,103%,107%,90%,98.8%,95.8%,86.8%,82.3%,92.2%,96.9%,,91.1%
NC(=O)c1cc2c3ccccc3ccn2c1-c1ccccc1,18.7%,23.3%,46.3%,24.3%,0.187% (active),32.7%,53.1%,22.8%,17.4%,-13.2% (active),5.57% (active),4.64% (active),86%,29.3%,25.5%,22%,4.09% (active),-19.7% (active),64.9%,11.3%
CC(=O)[C@@]1(O)CC[C@H]2[C@@H]3CC[C@@H]4CC(=O)CC[C@]4(C)[C@H]3[C@@H](O)C[C@@]21C,96.9%,95.9%,105%,74.2%,110%,84.3%,88.4%,81.7%,99.2%,95.3%,111%,94.9%,108%,99.6%,105%,99.1%,91.9%,96.8%,,93%
NNC(=O)c1ccccc1N,101%,114%,118%,90.6%,118%,86.4%,130%,120%,96.9%,133%,120%,118%,110%,113%,40.6%,114%,110%,112%,93.9%,106%
C/C(=N\O)c1ccccn1,104%,98%,101%,102%,103%,95.4%,83.2%,91.2%,101%,108%,106%,106%,108%,101%,108%,96.8%,102%,103%,86.3%,105%
Oc1ccc(CCC2CCNc3ccccc32)cc1 (centres undefined),65.3%,62.8%,91.1%,75.8%,83.8%,49.3%,68.8%,52.1%,82.2%,93.4%,93.4%,69.7%,98.8%,86.2%,81.5%,83.1%,75.2%,75.7%,,89.4%
CSCCC(NC(=O)C(Cl)Cl)C(=O)O (centres undefined),99%,88.5%,99.6%,77.9%,114%,85.2%,86.8%,80.5%,101%,99.7%,108%,97.8%,114%,99.3%,97.1%,99.1%,98.1%,96.1%,,93.8%
O=C(O)C1CSC(c2ccccc2)N1 (centres undefined),95%,97%,98.8%,89.5%,98.5%,111%,79.4%,100%,112%,84.6%,105%,128%,98.8%,80.9%,106%,102%,99.8%,,106%,95.6%
Cn1c(=O)c2[nH]c(CC(=O)O)nc2n(C)c1=O,100%,90.9%,99.6%,97.2%,110%,113%,86.4%,91.4%,106%,109%,108%,105%,99.4%,100%,104%,101%,101%,,96.9%,104%
CN(C)c1ccc2nc3ccc(=[N+](C)C)cc-3oc2c1,9.83% (active),33.2%,9.08% (active),7.12% (active),35.3%,55.9%,-37.4% (active),30.7%,66.1%,-10.3% (active),59%,16.9%,-21.8% (active),-14.6% (active),89.6%,-17.5% (active),50.3%,7.14% (active),-30.1% (active),3.87% (active)
Cc1ccccc1NC(=O)Oc1ccc(Cl)cc1C(=O)c1ccccc1,95.1%,92.5%,99.1%,88.1%,104%,83.9%,88.4%,91%,102%,109%,87.4%,96.1%,105%,85.1%,82%,72.7%,107%,87.3%,102%,103%
CCCCCCCCCCCCCC/C=C\C(CC(=O)O)C(=O)O (centres undefined),108%,109%,117%,105%,106%,106%,107%,103%,103%,97.7%,110%,154%,123%,102%,117%,103%,110%,108%,107%,103%
C=C(C)[C@@H]1CC[C@]2(CO)CC[C@]3(C)[C@H](CC[C@@H]4[C@@]5(C)CC[C@H](O)C(C)(C)[C@@H]5CC[C@]43C)[C@@H]12,25.9%,37.5%,68.9%,43.2%,31.4%,36.4%,40.2%,-3.89% (active),-7.62% (active),52.5%,28.2%,24.3%,63%,4.46% (active),-50.7% (active),54.6%,71.4%,-33% (active),6.89% (active),49.3%
CCC(=O)Oc1c(C)cc(O)c2ccccc12,83.5%,86.8%,87.4%,79.5%,95.6%,79.5%,84.5%,93.4%,84.7%,110%,107%,73.4%,113%,88.6%,92.4%,90.9%,83.4%,91.6%,94.4%,95.2%
